Compound activity (PubChem BioAssay)
Compounds with a hit are over-represented: about 3.4% of the library has one in this group of screens.
FBW7 act: human FBW7 E3 ligase activation, primary screen. Q969H0. AlphaScreen FBW7–phospho-cyclin E peptide binding, activator screen. normalized activity (activation), % at 26.1 µM. actives 0.13% (n = 650,000). AID 1259310; in the data active = normalized activity above about 1.9%;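 note: purified mutant Fbw7 with reduced substrate affinity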
Target sequence (Q969H0 whole entry, looked up): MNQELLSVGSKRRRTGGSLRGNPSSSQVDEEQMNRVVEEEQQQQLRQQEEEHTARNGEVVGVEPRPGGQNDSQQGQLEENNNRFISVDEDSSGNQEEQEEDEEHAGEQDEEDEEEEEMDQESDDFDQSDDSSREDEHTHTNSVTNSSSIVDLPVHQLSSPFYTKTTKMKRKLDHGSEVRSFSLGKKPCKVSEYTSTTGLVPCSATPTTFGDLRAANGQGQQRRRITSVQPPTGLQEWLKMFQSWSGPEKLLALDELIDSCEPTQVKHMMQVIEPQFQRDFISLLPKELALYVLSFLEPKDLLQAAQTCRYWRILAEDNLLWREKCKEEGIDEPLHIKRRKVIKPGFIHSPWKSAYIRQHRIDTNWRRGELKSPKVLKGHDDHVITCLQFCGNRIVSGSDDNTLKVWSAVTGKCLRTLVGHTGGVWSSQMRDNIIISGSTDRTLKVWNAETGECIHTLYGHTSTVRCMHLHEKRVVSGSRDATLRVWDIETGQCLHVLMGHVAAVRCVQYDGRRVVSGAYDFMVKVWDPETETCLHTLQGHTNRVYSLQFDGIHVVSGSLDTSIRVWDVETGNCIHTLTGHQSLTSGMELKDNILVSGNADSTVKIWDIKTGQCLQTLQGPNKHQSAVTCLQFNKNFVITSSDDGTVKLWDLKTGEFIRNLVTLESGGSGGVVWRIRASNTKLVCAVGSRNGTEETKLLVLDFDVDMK
TEAD-YAP block: TEAD-YAP interaction inhibition. HEK-TIYL cells, TEAD-Gal4/YAP UAS-luciferase luminescence. inhibition, % at 9.12 µM. actives 1.4% (n = 640,000). AID 1259422; in the data active = inhibition above about 32%;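 note: 0% = median of test compound wells and 100% = reference inhibitor wells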
GPR151 activ: activates the human receptor GPR151 | actives 1% (n = 650,000) | PathHunter beta-arrestin GPR151 cells, luminescence | Q8TDV0 | AID 1508602 | activation, % at 11.2 µM; in the data active = activation above about 4.9%;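 note: 0% = median of compound wells and 100% = cells with positive control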
MITF primary: blocks human microphthalmia-associated transcription factor; O75030; AlphaScreen MITF homodimerization, bead proximity signal; inhibition, % at 2.6 µM; actives 0.91% (n = 650,000); in the data active = inhibition above about 50%;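 note: 0% = vehicle wells with protein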
Numbers without * were called inactive; i = inactive; ! = not confirmed by another sample.

SMILES	FBW7 act	TEAD-YAP block	GPR151 activ	MITF primary
CC(C)CC1c2[nH]c3ccccc3c2CCN1C(=O)c1csnn1 (stereo not drawn)	0	40*	1	4
CCc1ccc(-c2cn3ccc(C)cc3n2)cc1	1	96*	-6	5
COc1cccc(CCNC(=O)C2CC23CCN(Cc2ccco2)CC3)c1 (stereo not drawn)	0	-6	0	-8
CCOC(=O)C(=N\O)/C(C)=N/NC(=O)CC#N	0	-6	-1	71*
O=C(Nc1ccc(O)cc1)c1ccccc1Cl	0	52*	-1	0
O=C1N[C@@H](COCc2ccccc2)C(=O)N2CCN(C(=O)OCc3ccccc3)C[C@H]12	0	3	0	-8
N#CC1=C(N)C(C#N)(C#N)C(c2ccccc2)C2CCCC=C12 (stereo not drawn)	1.9*	7	2	10
CCCCOc1cccc(OCCCN2CCN(C)CC2)c1	0	6	0	-8
Cc1ccc(NC(=O)c2cc([N+](=O)[O-])ccc2O)cc1	0	76*	-10	26
C/C(CC(=O)Nc1ccc2c(c1)OCCO2)=N\NC(=O)c1ccccc1	0	-63	1	7
CCOC(=O)c1sc(N/N=C/c2ccccc2O)nc1C	0	49*	1	7
CCOc1ccc(NC(=O)c2sc3ncn(CC(=O)Nc4ccc(C)c(Cl)c4)c(=O)c3c2C)cc1	0	3	0	17
COc1cc(C)ccc1S(=O)(=O)Oc1cccc2ccc(C)nc12	0	37*	1	11
Oc1cccc(/C=N/NC(=S)Nc2cccnc2)c1O	-1	40*	-2	112*
CCN(CC)c1ccc2c(c1)OC(N)=C(C#N)C2c1cccc(F)c1 (stereo not drawn)	0	68*	-1	-13
Cc1c(C(C)NC(=O)c2cc(COc3cccc4cnccc34)on2)cnn1C (stereo not drawn)	0	43*	-1	12
COc1ccccc1NC(=O)Cn1cc(C(C)=O)c2ccccc21	0	37*	-1	-8
Oc1cccc2ccc(/C=C/c3ccccc3)nc12	0	32*	-7	2
CN(C)CC#CCOC(c1ccccc1)c1ccccc1	0	-1	-1	5
CC1(C)O[C@]2(CCC3C4CC[C@H]5CCCC[C@]5(C)C4CC[C@@]32C)CN1C(=O)CSC1=NCCN1 (stereo partly drawn)	0	33*	2	2
COC(=O)C1=C(C)N(C)C(=O)NC1c1cn(-c2ccccc2)nc1-c1ccc(Cl)cc1 (stereo not drawn)	0	0	-1	5
CNC(=O)c1ccc(-c2cccc(N(C)C)c2)nc1N(C)C	0	-20	2	-2
CCN1/C(=C/C(C)=O)Sc2ccc(OC)cc21	0	32*!	-1	18
Oc1cccc(-c2nc3ccccc3[nH]2)c1	0	47*	-6	-2
COc1ccc(C(=O)NNS(=O)(=O)c2cccc([N+](=O)[O-])c2)cc1	0	-3	2	10
SMILES	FBW7 act	TEAD-YAP block	GPR151 activ	MITF primary
C=C(C)CNc1nc2nonc2nc1NC1CC1	0	-5	1	-3
c1ccc2[nH]c(CNc3nc(Nc4cnccn4)nc4c3ncn4-c3ccsc3)nc2c1	0	71*	2	-11
Cc1ccc(-n2cc(C(=O)N3CCOCC3)c3ccccc3c2=O)cc1C	0	2	-1	2
O=C(Nc1ccc(F)c(Cl)c1)c1cc2ccccc2oc1=O	0	-8	1	-2
COc1cc(NC(=O)/C=C/c2ccco2)ccc1NC(=O)c1ccco1	0	-9	1	3
OC1CCC(Nc2nccn3c(-c4ccc5c(c4)OCO5)cnc23)CC1 (stereo not drawn)	1.9*	-15	-1	15
O=C(N1CCCCCC1)N1c2ccccc2Sc2ccccc21	0	-3	0	3
O=[N+]([O-])c1ccc(-c2ncnn2-c2ccc(Br)cc2F)cc1	1	-3	0	9
COc1ccc2[nH]c(=O)c(CN(Cc3cccnc3)C(=O)Nc3ccccc3)cc2c1	0	17	-1	3
O=C(Nc1cc(-c2ccccc2Oc2ccccc2F)ccn1)C1CCOC1 (stereo not drawn)	0	37*	0	1
CONC(=O)Nc1ccccc1[N+](=O)[O-]	0	12	1	2
NS(=O)(=O)c1ccc(Nc2nccc(-c3cccc(OCCN4CCCCC4)c3)n2)cc1	0	68*	0	26
CCc1ccc(NC(=O)CSc2nc3ccccc3c3nc(C)nn23)cc1	0	62*	0	10
COC(=O)COc1ccc(=O)n(C)n1	1	-6	-1	8
COc1cc(OC)c(C(=O)Nc2ccccc2C(F)(F)F)cc1OC	0	12	-1	-30
COc1cccc(CC(=O)NCCCNc2nc3cc4c(cc3cc2C#N)OCO4)c1	1	61*	-2	2
C[C@H](Nc1ccc(C(F)(F)F)cc1[N+](=O)[O-])C(=O)Nc1nc2ccccc2[nH]1	0	32*	0	-4
CC1CCCN(c2ncnc(N)c2[N+](=O)[O-])C1 (stereo not drawn)	0	62*	0	13
O=S(=O)(c1ccc(F)cc1)N1CCN(C2CCCC2)CC1	0	-2	3	37
O=C(Nc1sc2c(c1C(=O)O)CCCCC2)c1cccs1	0	42*	-8	0
CCc1ccc(-n2c(C)cn3c4c(=O)n(CC(N)=O)c(=O)n(C)c4nc23)cc1	0	2	1	18
COc1ccc(-c2cccc3cnc(Nc4ccc(-n5cnc(N6CCOCC6)n5)cc4)nc23)cc1F	1	1	0	-10
Cc1ccc(NC(=O)Cn2nnc(-c3ccccc3NC(=O)c3cccs3)n2)cc1	0	54*	2	2
COc1cccc(/C=N/NC(=O)c2ccc(C(C)(C)C)cc2)c1O	-1	39*	3	15
Cc1ccc(-c2cccc3cnc(Nc4ccc(C(=O)NC5CC5)cc4)nc23)cn1	0	64*	-1	-4
Cc1cc(C)n2nc(C(=O)Nc3cnn(C45CC6CC(CC(C6)C4)C5)c3)cc2n1	0	-14	0	3
Oc1ccc(C2=Nn3c(nnc3-c3ccc(Br)cc3)SC2)cc1O	0	66*	2	-3
CS(=O)(=O)c1ccc2nc(NC(=O)C3=COCCO3)sc2c1	0	-13	-1	10
O=C(NCCc1ccccc1)c1ccc(OC2CCN(C(=O)c3cscn3)CC2)cc1	0	64*	1	10
